Experimental data from the supplement of paper PMC3334620.
Over roughly 33,000 sequences, “E-score (-0.5 to 0.5)” has its median near -0.035; the highest 2% begin near 0.35. The list comes from a sample in which the highest values are over-represented; it also holds similar and randomly drawn sequences.

These sequences were tested against T1, Pdr3 (UniProt P33200) (assay: PBM E-score (8-mer binding enrichment) (E-score (-0.5 to 0.5)); higher = stronger / more preferred TF binding). Conditions: protein concentration: 200 nM; construct: GST-full length.
T1 sequence: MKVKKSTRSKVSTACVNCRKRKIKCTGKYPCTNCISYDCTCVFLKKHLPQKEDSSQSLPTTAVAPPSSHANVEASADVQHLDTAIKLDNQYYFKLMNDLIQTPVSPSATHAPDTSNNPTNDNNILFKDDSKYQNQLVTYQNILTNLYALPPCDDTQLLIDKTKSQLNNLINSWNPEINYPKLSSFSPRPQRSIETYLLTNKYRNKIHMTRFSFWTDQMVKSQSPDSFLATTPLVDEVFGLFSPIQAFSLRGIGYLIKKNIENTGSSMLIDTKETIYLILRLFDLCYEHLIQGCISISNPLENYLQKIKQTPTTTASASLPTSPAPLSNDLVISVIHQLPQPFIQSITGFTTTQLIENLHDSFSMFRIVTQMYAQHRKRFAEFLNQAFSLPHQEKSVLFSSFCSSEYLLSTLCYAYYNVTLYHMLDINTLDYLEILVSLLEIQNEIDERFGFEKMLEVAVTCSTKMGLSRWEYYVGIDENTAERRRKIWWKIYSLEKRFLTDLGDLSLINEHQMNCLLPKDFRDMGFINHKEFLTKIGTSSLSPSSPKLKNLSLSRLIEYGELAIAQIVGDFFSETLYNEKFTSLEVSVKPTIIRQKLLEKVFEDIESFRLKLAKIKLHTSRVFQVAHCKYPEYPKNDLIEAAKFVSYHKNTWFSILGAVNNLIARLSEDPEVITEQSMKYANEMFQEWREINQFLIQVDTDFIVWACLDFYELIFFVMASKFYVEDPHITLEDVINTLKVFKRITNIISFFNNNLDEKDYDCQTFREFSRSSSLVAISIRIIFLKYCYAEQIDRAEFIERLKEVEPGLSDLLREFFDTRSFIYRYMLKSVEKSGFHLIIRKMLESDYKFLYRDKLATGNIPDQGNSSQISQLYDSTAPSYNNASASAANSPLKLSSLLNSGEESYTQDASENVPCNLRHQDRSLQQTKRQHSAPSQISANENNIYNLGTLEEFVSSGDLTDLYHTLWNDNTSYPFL
Outline: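 The E-score, a modified Wilcoxon-Mann-Whitney statistic, was computed by the Universal PBM Analysis Suite for every ungapped eight-base word pooled with its reverse complement. Scans behind it were normalised with masliner after bound GST-tagged yeast transcription factors were detected with fluorescent anti-GST. The proteins, at about 100-200 nM, had been applied to universal all-10-mer Agilent arrays made double-stranded by primer extension.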

Sequence	PBM E-score
TCGGAGCA	0.28
CCGGAGTA	0.367
CCCAAGAA	-0.0373
CGTCCGGC	0.321
GCCTCATA	0.0142
CCGCCCCC	0.0913
CCGTCCCC	0.166
CTTATCCA	-0.00809
GTGGCCGA	0.107
CCGGGGAG	0.332
ACACAAGC	0.0653
ATGACCAA	-0.0317
ACAAGCAT	-0.0569
GAGGAAGA	0.0527
TCACGGGA	0.203
CGGGCGGA	0.383
CAAAAACC	0.0333
AGATCGGA	0.394
AGGCGCAC	0.147
AAAGCTTT	0.00459
CAGAAATC	-0.108
CAGTGCTC	-0.213
AGCGGATC	0.374
AGGAGTGC	-0.0635
ATTTCCTG	0.0852

Sequence	PBM E-score
TAACGGAA	0.453
ATTCCGCA	0.379
AGAGTAAC	0.0157
ACCCCGGT	0.186
CCGCCGCA	0.202
CACGGATG	0.284
CTTCCGTA	0.379
AACGCGGA	0.358
AATTTCCG	0.442
CACACCGC	0.166
AAATCGGA	0.326
ACCGGGAA	0.309
CCGGACAG	0.338
ACCGGCAA	0.185
GATCCGTA	0.336
ACGAGGCA	-0.211
AGCATCGA	-0.0594
AACGCGGT	0.1
CTAACGAA	-0.0337
AGGATCAC	-0.231
CGGAAATA	0.45
GGGGCGTA	-0.114
TACCCGGA	0.381
CGGGAATA	0.331
AGGGTCAA	-0.0253

Sequence	PBM E-score
GTACCGGA	0.318
ACCGATGG	-0.0565
GGTCGACC	0.38
GGCGGACC	0.357
AAGATTGA	-0.131
CCGGGTGA	0.404
CAGGAGCG	-0.12
CCCGGGTA	0.438
CTACCGGC	-0.0343
CCCAACCG	0.00518
ACTCCGAG	0.28
CAACCGCC	0.0754
AATCCGTA	0.165
CGGAAAGC	0.415
ACCTCCTA	-0.192
GCTCGGAC	0.297
GACGCTAA	-0.213
ACGTGGAA	-0.0114
CAATAAGA	-0.172
CCGCCGTC	0.168
TCAGAAGA	-0.178
TACTGATA	0.0935
CAATCCCG	0.392
ACACCACT	0.108
CAAGGAAA	0.00732

Sequence	PBM E-score
CGTTGCCC	0.101
CGGAATAG	0.418
AGGATTCC	0.223
CGATAGCG	0.0636
ACGCGGAA	0.407
GTGCCCAA	-0.0202
AACGGACC	0.303
ATACAGAG	-0.223
AGTTCCGG	0.464
ATGCGGAA	0.416
ACGGAACC	0.487
ATGACCCA	-0.0734
ACCATACG	-0.0138
ACCGGACT	0.285
CTCTTCTC	-0.18
GGGGAACC	-0.157
ACGGAACA	0.477
GTGGCGGA	0.271
GGCCGGCC	0.326
GGCGGTTA	0.0539
AATAGCGC	0.0976
ATTGTGGC	0.0289
ATGTTCAG	-0.207
TGGATCCA	0.096
TGAACGAA	-0.195
